Drawing on PubChem BioAssay AID778 (Sanford-Burnham Center for Chemical Genomics, 2007), this text covers inhibition for 60 molecules.

The campaign covered roughly 96,000 compounds. About 20,000 (21%) were called active.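 Rule for the calls: active = CYP2C19 inhibition above a set limit at 5 µM in the primary screen (cut at about 50% in these data); inactive = the rest.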 These entries were drawn from the full list.

The target of this test is Cytochrome P450 2C19 (Homo sapiens) (UniProt P33261). As to the kind of experiment: blockers of cytochrome P450 2C19 activity – biochemical, luminescence, ADME assay, primary screen (AID 778).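 Note: plate controls were negative control wells for no effect and 2.5 mM tranylcypromine positive control for full effect.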 Conditions: CYP2C19 Supersomes, luciferin-H EGE luminescence, 30 min; at 5 µM; hits give high values.
Chain of Cytochrome P450 2C19 (Homo sapiens) (P33261 whole entry, looked up): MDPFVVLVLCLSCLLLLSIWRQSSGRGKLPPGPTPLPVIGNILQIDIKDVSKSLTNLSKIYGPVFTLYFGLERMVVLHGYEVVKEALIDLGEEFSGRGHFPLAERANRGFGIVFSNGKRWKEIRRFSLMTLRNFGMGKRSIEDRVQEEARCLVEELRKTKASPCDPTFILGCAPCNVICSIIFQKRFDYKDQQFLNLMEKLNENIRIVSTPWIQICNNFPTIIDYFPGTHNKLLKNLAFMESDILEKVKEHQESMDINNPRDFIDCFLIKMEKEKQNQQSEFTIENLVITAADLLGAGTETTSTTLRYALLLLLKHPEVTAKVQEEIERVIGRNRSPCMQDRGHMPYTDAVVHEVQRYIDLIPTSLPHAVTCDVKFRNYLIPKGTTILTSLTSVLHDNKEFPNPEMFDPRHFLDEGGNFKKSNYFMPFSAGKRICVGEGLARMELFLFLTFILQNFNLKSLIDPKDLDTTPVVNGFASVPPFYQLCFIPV
As usually defined, the inhibition is the drop in the measured response relative to a control, in per cent. `CC(C)Oc1ccc(C(=O)Nc2cc(=O)n(C)c(=O)n2C)cc1`: the inhibition is 12.2% (inactive).

As to `Cc1cccc(NC(=O)/C(=C\c2ccco2)NC(=O)c2ccccc2)c1`, the inhibition is 13.6% (inactive).

For `CCOc1cc2[nH]c(=S)n(CCN3CCCCC3C)c(=O)c2cc1OCC` (stereo not given), the inhibition was 2.3% (inactive).

In the case of `O=C(CCSc1ccccc1)NCCSc1ccccn1`, the inhibition was 71% (active).

Turning to `O=C(Nc1cccc(OCC(=O)N2CCOCC2)c1)C1CCCCC1`, the inhibition is -9.5% (inactive).

Turning to `CC(C)OC(=O)c1cc(NC(=O)C2C3CCC(O3)C2C(=O)O)cc(C(=O)OC(C)C)c1` (stereo not given), the inhibition was 77.9% (active).

For the molecule `Cc1ccc(-n2ncc3c2ncn2nc(-c4ccco4)nc32)c(C)c1`, the inhibition was 4.8% (inactive).

Consider `Cc1ccc(S(=O)(=O)NCC(C)NS(C)(=O)=O)cc1` (stereo not given), for which the inhibition is 16.9% (inactive).

For `COc1ccc(S(=O)(=O)N2CCCC(C(=O)Nc3ccc(NC(=O)c4ccccn4)cc3)C2)cc1` (stereo not given), the inhibition is 20.8% (inactive).

In the case of `CCOC(=O)CN1C(=O)C(O)(CC(=O)c2ccccn2)c2ccccc21` (stereo not given), the inhibition was 6.5% (inactive).

In the case of `COc1cc(Br)cc(/C=N/c2ncn[nH]2)c1O`, the inhibition is 0.3% (inactive).

Regarding `CC1CCCCC1NC(=O)CCS(=O)(=O)c1cccc2nonc12` (stereo not given), the inhibition was 27.7% (inactive).

For the molecule `COc1ccccc1N1CCN(C(=O)c2c(-c3c(Cl)cccc3Cl)noc2C)CC1`, the inhibition is 78.9% (active).

With `CCC(C(=O)NC1CCCC1)N(C(=O)c1snc(C(N)=O)c1N)c1ccc2c(c1)OCCO2` (stereo not given), the inhibition is -2.4% (inactive).

Take `CC(C)CC(=O)Nc1cc(C(F)(F)F)ccc1N1CCOCC1`: the inhibition was 32.1% (inactive).

Regarding `CCc1ccc2oc(=O)cc(CN3CCCCC3C)c2c1` (stereo not given), the inhibition is 92.7% (active).

With `CCN(CC)S(=O)(=O)N1CCC(C(=O)NC(C)CCc2ccccc2)CC1` (stereo not given), the inhibition is -8.4% (inactive).

As to `Cn1c(=O)c2[nH]c(NCC3CCCO3)nc2n(-c2ccccc2)c1=O` (stereo not given), the inhibition was -1% (inactive).

Regarding `Cn1c(=O)c2c(nc(SCCNS(=O)(=O)c3ccccc3)n2C)n(C)c1=O`, the inhibition is 73.3% (active).

Take `C=CCNC(=O)CCCOc1cccc(C)c1`: the inhibition was 17.5% (inactive).

Take `Cn1c(Cc2cccc3ccccc23)nnc1SCC(=O)N1CCN(c2cccc(Cl)c2)CC1`: the inhibition is 12% (inactive).

Take `COc1ccc(-c2[nH]nc(-c3ccccc3)c2-c2nc3ccccc3[nH]2)cc1`: the inhibition is 11.3% (inactive).

As for `CCOC(=O)C(C)Oc1cccc2c(=O)n(CC(=O)N3CCc4ccccc43)ccc12` (stereo not given), the inhibition is 8.2% (inactive).

Take `Cc1ccc(Cc2nc(-c3cccc(C)c3)no2)cc1`: the inhibition was 2.2% (inactive).

Regarding `CC(=O)Nc1cccc(Oc2cc(C#N)c(C#N)cc2N2CCOCC2)c1`, the inhibition is 5.2% (inactive).

As to `CSc1ncccc1C(=O)OCC(=O)N1CCOCC1`, the inhibition is 3.2% (inactive).

For the molecule `CCOC(=O)c1cnc(-c2ccccc2)nc1Oc1ccc(C)cc1`, the inhibition is 35.2% (inactive).

For `COc1ccc(C(=O)NCc2cn3ccccc3n2)cc1`, the inhibition was 1.2% (inactive).

Turning to `COc1ccc(C2CC(=O)Nc3cc(C)c(C)cc32)c(OC)c1OC` (stereo not given), the inhibition was 94.5% (active).

Consider `Cc1ccc(S(=O)(=O)N2CCC(C(=O)N[C@@H](C)C(=O)NCc3ccccc3)CC2)cc1`, for which the inhibition was 6% (inactive).

For `CC(CN1CCCCC1)OC(=O)c1ccccc1Cl` (stereo not given), the inhibition was 38.8% (inactive).

Turning to `O=C(CSc1nc(C2CC2)nc2ccccc12)Nc1ccc2c(c1)OCCO2`, the inhibition is 19.7% (inactive).

As to `CC(C)(C)n1c(=O)[nH]c2c(c1=O)CCC2`, the inhibition is -16.7% (inactive).

Consider `COCc1cc(C)nc2sc(C(=O)NC3CCCCC3)c(N)c12`, for which the inhibition was -2.5% (inactive).

`O=S1(=O)CCN(Cc2ccccc2Cl)CC1`: the inhibition is 35.5% (inactive).

As to `CCOC(=O)CC1=CC(=O)Nc2ccccc2N1`, the inhibition was 12.4% (inactive).

Consider `CCCC(=O)Nc1ccc(C(=O)NCCCn2ccnc2)cc1`, for which the inhibition was 52.2% (active).

Regarding `COC(=O)c1ccc(CSc2ccc3nnc(-c4ccccc4)n3n2)o1`, the inhibition was 63.7% (active).

For the molecule `CCC1=[N+]([O-])C(C)(/C(C)=N\O)N(O)C1(C)C` (stereo not given), the inhibition is 23.5% (inactive).

With `CSc1ccc(S(=O)(=O)NC2CCCCC2)cc1`, the inhibition was 88.8% (active).

As for `C=CCn1c(=O)c2ccccc2n2c(SCC(=O)N3CCCc4ccccc43)nnc12`, the inhibition was 36.5% (inactive).

Turning to `CN1C(=O)CC(N2CCN(c3ccccn3)CC2)C1=O` (stereo not given), the inhibition was 17.8% (inactive).

As for `Cn1c(SCC(=O)c2cccs2)nnc1-c1ccco1`, the inhibition is 42.3% (inactive).

With `COc1ccc(-c2nnc(SCC(=O)c3cccs3)o2)c(OC)c1`, the inhibition was 14.1% (inactive).

For the molecule `Cc1c(Nc2cc(N3CCCC(C)C3)c3nonc3c2[N+](=O)[O-])c(=O)n(-c2ccccc2)n1C` (stereo not given), the inhibition was 19.5% (inactive).

Take `Cc1ccc2[nH]c(=O)c(-c3nc4c(C)cccn4c3NCc3ccco3)cc2c1`: the inhibition is -0.9% (inactive).

On to `O=C(NCc1ccc2c(c1)OCO2)C12CC3CC(CC(C3)C1)C2`, for which the inhibition was 26.4% (inactive).

For the molecule `O=c1c2ccccc2nc(CSc2nnnn2-c2ccccc2)n1-c1ccccc1`, the inhibition was -5.9% (inactive).

In the case of `O=C(CCCN1C(=O)CCC1=O)Nc1ccc(Cl)c(C(F)(F)F)c1`, the inhibition was 11.2% (inactive).

Turning to `Cc1cccc(NC(=O)c2ccccc2NC(=O)C(C)(C)C)n1`, the inhibition was 30.7% (inactive).

On to `Cc1cccc(NC(=O)COc2ccccc2C)n1`, for which the inhibition was 32% (inactive).

Turning to `COc1ccc(-c2c(C(C)=O)c(C)nc3sc4c(=O)n(-c5ccc(C)cc5)nnc4c23)cc1`, the inhibition is 21.7% (inactive).

For the molecule `COc1ccccc1-c1c(C)nn2c(C)c(C(C)=O)cnc12`, the inhibition was 55% (active).

Consider `O=Cc1c(N2CCN(c3cccc(Cl)c3)CC2)nc2ccccn2c1=O`, for which the inhibition was 99.4% (active).

For the molecule `CCOC(=O)c1c(N)c(C#N)nn1-c1ccccc1C(=O)OC`, the inhibition is 25.3% (inactive).

In the case of `COc1ccccc1NC(=O)CC(NCCN(C)C)C(=O)O` (stereo not given), the inhibition was -1.5% (inactive).

As to `COc1ccc(N(CC(=O)N/N=C/c2cccc3c2OCCO3)S(=O)(=O)c2ccc(NC(C)=O)cc2)cc1`, the inhibition is 33.4% (inactive).

For `Cc1cccc2cc(CN(Cc3cccs3)C(c3nnnn3C3CCCC3)C(C)C)c(=O)[nH]c12` (stereo not given), the inhibition was 73.4% (active).

As for `OC1CN=C2Sc3ccccc3N2C1` (stereo not given), the inhibition was -7.4% (inactive).

With `CCCCOc1ccc(C(=O)NCc2ccco2)cc1`, the inhibition was 20.2% (inactive).
